Source: PubChem BioAssay
D2 ag-1 – Beta-Arrestin HTS for Positive Allosteric Modulators of the Human D2 Dopamine Receptor: Agonists; D(2) dopamine receptor (Homo sapiens), P14416; 360,000 tested, 0.084% active; activation, % (concentration not given with the values); DiscoveRx PathHunter D2 beta-arrestin, luminescence, 90 min; 100% = 57 uM dopamine signal; AID 624465, 2012; in the data active = activation above about 40%; inconclusive = between about 15% and that limit
Target sequence (P14416 whole entry, looked up): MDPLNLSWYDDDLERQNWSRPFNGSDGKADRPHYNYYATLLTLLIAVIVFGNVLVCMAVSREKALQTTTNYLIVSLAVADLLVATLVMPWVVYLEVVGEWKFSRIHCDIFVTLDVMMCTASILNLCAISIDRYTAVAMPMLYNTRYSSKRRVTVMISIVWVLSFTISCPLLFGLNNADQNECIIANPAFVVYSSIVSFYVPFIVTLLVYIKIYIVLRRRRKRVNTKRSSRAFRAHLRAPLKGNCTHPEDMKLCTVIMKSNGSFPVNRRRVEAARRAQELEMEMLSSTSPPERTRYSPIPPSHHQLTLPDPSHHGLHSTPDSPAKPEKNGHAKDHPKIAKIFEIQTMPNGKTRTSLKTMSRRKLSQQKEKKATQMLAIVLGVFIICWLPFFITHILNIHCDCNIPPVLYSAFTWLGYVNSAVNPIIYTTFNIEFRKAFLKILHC
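DiscoveRx PathHunter D2 beta-arrestin cells (2,100/well) attached overnight, then compound-stimulated 90 min at 37 C in HBSS/10 mM HEPES/0.1% Tween-20 buffer; beta-galactosidase complementation read by luminescence after 1 h at ambient temperature. Dopamine 57 uM final (EC100) as control.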
D2 antag – HTS Assay for Allosteric Antagonists of the Human D2 Dopamine Receptor: Primary Screen for Antagonists. AID 485344, 2010. HEK293 TREx D2 cells, calcium flux, dopamine EC80. D(2) dopamine receptor (Homo sapiens), P14416. 340,000 tested, 2% active. inhibition, % at 10 µM; in the data active = inhibition above about 30%; inactive = below that, where a call was filed; also: 0% is about no effect
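Overnight-induced (tetracycline, 30 C) HEK293 T-REx cells carrying force-coupled D2 receive a no-wash calcium dye, then compound, then EC80 dopamine at 180 s; signals are read kinetically throughout.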
D2 PAM-1 – Beta-Arrestin HTS for Positive Allosteric Modulators of the Human D2 Dopamine Receptor: Potentiators; DiscoveRx D2 beta-arrestin cells, luminescence, 90 min; 100% = 57 uM dopamine signal; potentiation, % (no concentration beside the values); AID 624464, 2012; 360,000 tested, 0.23% active; D(2) dopamine receptor (Homo sapiens), P14416; in the data active = potentiation above about 50%; inconclusive = mostly about 30% to 49%
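PathHunter beta-arrestin assay in DiscoveRx D2 cells. Compounds were added with an EC20 of dopamine (50 nM final) for 90 min at 37 deg C. Luminescence was read 1 h after detection reagent, with 57 uM dopamine as the EC100 control.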
Apoferritin bind – qHTS Assay for Identification of Novel General Anesthetics. Potency, µM (top dose mostly 77.5 µM), for inactives: at the highest dose activity change, negative = displacement, usual class: inhibitors. 350,000 tested, 0.074% active. apoferritin/1-aminoanthracene competitive binding, fluorescence; active = well fitted inhibition curve with a large enough effect; inconclusive = small, poorly fitted or top-dose-only effect; inactive = no such curve, though single readings can be large or run the other way; also: potency is read from the fitted curve at half-maximal effect; % is scaled to controls: 0 for no effect and ±100 for the full control effect; nearly all actives have a fitted effect of over 20% in size
Target sequence (P02791 2-175 limits assumed): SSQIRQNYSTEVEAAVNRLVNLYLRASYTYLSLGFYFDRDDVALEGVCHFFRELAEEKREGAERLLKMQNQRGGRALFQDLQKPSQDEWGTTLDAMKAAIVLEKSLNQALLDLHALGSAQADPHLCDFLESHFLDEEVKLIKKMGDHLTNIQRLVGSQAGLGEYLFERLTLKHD
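Steps: apoferritin (10 uM) was premixed with half-saturated 1-AMA in PBS, compounds were pin-transferred, plates stood 10 min at room temperature, fluorescence was read at 380/535 nm, and curves were fitted with a Hill equation.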
D2 ag-2 – HTS Assay for Allosteric Agonists of the Human D2 Dopamine Receptor: Primary Screen for Agonists; D(2) dopamine receptor (Homo sapiens), P14416; HEK293 T-REx D2 cells, calcium flux agonist mode; activation, % at 2 µM; 340,000 tested, 0.53% active;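 active = activation over 3 SD above normal in the single-dose calcium agonist read, cut at about 30% in these data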; also: 0% is about no effect
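Agonism is scored from calcium flux in a force-coupled, inducible HEK293 cell line expressing D2, read kinetically for 180 s after compound addition against dopamine controls.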
D2 PAM-2 – HTS Assay for Positive Allosteric Modulators of the Human D2 Dopamine Receptor: Primary Screen for Potentiators. AID 485347, 2010. 340,000 tested, 0.34% active. HEK293 T-REx D2, calcium flux, EC20 dopamine potentiation. potentiation, % at 10 µM;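 active = potentiation over 3 SD above the plate norm, cut at about 30% in these data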; also: 0% is about no effect
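Calcium flux readout, no-wash dye, 1 read/s. Inducible HEK293 Trex D2 line, overnight 30 C. Compound alone 180 s (agonist flags), then EC20 dopamine, another 180 s to score potentiation.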
Active calls of the source: *. Compounds with a hit are over-represented: about 2.5% of the library has one in this group of screens.

N#C/C(=C/c1ccc(N2CCCCC2)o1)C(=O)Nc1ccc(Cl)cc1 was read as D2 ag-1 -0.4, D2 antag 61.9*, D2 PAM-1 -14.0, Apoferritin bind -7.8%, D2 ag-2 110.4* and D2 PAM-2 -29.0.
COc1ccc(N2CCN(S(=O)(=O)c3c(C)nc4scc(C)n4c3=O)CC2)cc1 was read as D2 ag-1 -2.5, D2 antag -3.2, D2 PAM-1 -6.2, Apoferritin bind -11.2%, D2 ag-2 -0.5 and D2 PAM-2 -1.7.
Screening CCCCN1CCNC[C@@H]1Cc1ccccc1 returned D2 ag-1 -4.7, D2 antag 2.3, D2 PAM-1 -11.2, D2 ag-2 0.2 and D2 PAM-2 -10.7.
`COC(=O)c1c(-c2cccs2)csc1NC(=O)CN1CCOCC1` gave D2 ag-1 -4.2, D2 antag -14.6, D2 PAM-1 -13.5, Apoferritin bind 0.3%, D2 ag-2 0.8 and D2 PAM-2 33.0*.
Screening CC(=O)N1CCN(c2nc(-c3cccs3)nc3ccccc23)CC1 returned D2 ag-1 -1.3, D2 antag -5.2, D2 PAM-1 4.0, Apoferritin bind -7.5%, D2 ag-2 -0.2 and D2 PAM-2 10.4.
For O=C(CC12CC3CC(CC(C3)C1)C2)NC(Cc1ccccc1)C(=O)O (stereo unspecified) the results were D2 ag-1 -5.3, D2 antag -14.9, D2 PAM-1 -3.4, Apoferritin bind -6.9%, D2 ag-2 -0.2 and D2 PAM-2 7.3.
For CCN(CC)c1ccc2cc(C(C)=O)c(=O)oc2c1 the results were D2 ag-1 -4.5, D2 antag -29.3, D2 PAM-1 -18.9, Apoferritin bind 2.9%, D2 ag-2 35.3* and D2 PAM-2 10.6.
CC(C)Cn1cnc2c(c(-c3ccccc3)c(-c3ccccc3)n2Cc2ccco2)c1=N was read as D2 ag-1 -4.1, D2 antag 46.4*, D2 PAM-1 -27.1, Apoferritin bind -11.6%, D2 ag-2 1.6 and D2 PAM-2 -4.8.
For Cn1c2ccccc2c(=O)c2c(=O)n(C3CCCCC3)c(-c3cccs3)nc21 the results were D2 ag-1 -3.2, D2 antag 6.6, D2 PAM-1 -12.9, Apoferritin bind -20.1%, D2 ag-2 21.2 and D2 PAM-2 -4.9.
Brc1cccc(OCCCN2CCCCCC2)c1 was read as D2 ag-1 0.8, D2 antag 13.9, D2 PAM-1 -23.0, Apoferritin bind -9.2%, D2 ag-2 0.0 and D2 PAM-2 -31.3.
For CCN1/C(=C/C(C)=O)Sc2ccc(OC)cc21 the results were D2 ag-1 -1.4, D2 PAM-1 -7.4 and Apoferritin bind -21.4%.
COc1ccc([C@H]2[C@H](C(=O)C(C)(C)C)N3N=Cc4ccccc4C3[C@]23N=C(c2ccccc2)OC3=O)cc1 (stereo partly specified) was read as D2 ag-1 5.7, D2 antag -7.9, D2 PAM-1 inconclusive, Apoferritin bind -20.7%, D2 ag-2 0.6 and D2 PAM-2 -2.2.
For CCOc1ccccc1NC(=S)N1CCN(c2nc(-c3ccc(F)cc3)cs2)CC1 the results were D2 ag-1 -4.1, D2 antag -17.6, D2 PAM-1 -10.2, Apoferritin bind -2.3%, D2 ag-2 -1.1 and D2 PAM-2 -0.1.
CCOC(=O)c1c(C)[nH]c(C)c1S(=O)(=O)N(C)CC(=O)NCc1cccc(Br)c1 was read as D2 ag-1 -2.2, D2 antag -25.9, D2 PAM-1 -5.7, Apoferritin bind 7.1%, D2 ag-2 0.6 and D2 PAM-2 -0.8.
`O=C(Nc1ccno1)Nc1ccc(Cl)cc1Cl` gave D2 ag-1 inconclusive, D2 antag -2.6, D2 PAM-1 61.6*, Apoferritin bind -4.9%, D2 ag-2 0.0 and D2 PAM-2 4.8.
`Cc1ccc(S(=O)(=O)N(C)C)cc1NC(=S)NC(C)CCC(C)C` (stereo unspecified) gave D2 ag-1 -2.7, D2 antag 77.4*, D2 PAM-1 -37.0, Apoferritin bind -17.7%, D2 ag-2 -0.1 and D2 PAM-2 -24.9.
`COc1cc2c(cc1OC)C(c1cc3cc4c(cc3[nH]c1=O)OCO4)N(C(=O)C1CC1)CC2` (stereo unspecified) gave D2 ag-1 0.5, D2 antag 32.6*, D2 PAM-1 4.6, Apoferritin bind 5.5%, D2 ag-2 -0.5 and D2 PAM-2 -6.9.
`COc1ccc(O)c(N)c1` gave D2 antag -18.6, Apoferritin bind -10.6%, D2 ag-2 1.1 and D2 PAM-2 43.2*.
O=c1c2c3c(sc2ncn1Cc1ccc(F)cc1)CCC3 was read as D2 ag-1 -0.9, D2 antag -11.9, D2 PAM-1 10.3, Apoferritin bind 25.1µM*, D2 ag-2 -0.2 and D2 PAM-2 2.1.
For CCOC(=O)c1ccc(N2C(=O)c3n[nH]c(-c4ccco4)c3C2c2cccc(OC)c2)cc1 (stereo unspecified) the results were Apoferritin bind -13.3%, D2 ag-2 0.5 and D2 PAM-2 21.6.
For COc1ccc(C(c2nnnn2Cc2ccccc2)N2CCN(c3ccccc3)CC2)cc1 (stereo unspecified) the results were D2 ag-1 -2.5, D2 antag -16.7, D2 PAM-1 17.8, Apoferritin bind 3.6%, D2 ag-2 0.2 and D2 PAM-2 6.8.
CCn1c(SCc2ccc(OC)c(F)c2)nc2ccccc2c1=O was read as D2 ag-1 6.0, D2 antag -16.9, D2 PAM-1 -0.5, Apoferritin bind -9.4%, D2 ag-2 3.1 and D2 PAM-2 33.4*.
Cc1cccc(N=C(N2CCOCC2)P(=O)(N2CCOCC2)N2CCOCC2)c1 was read as D2 ag-1 -2.0, D2 antag 10.6, D2 PAM-1 -11.4, Apoferritin bind -3.0%, D2 ag-2 0.3 and D2 PAM-2 64.9*.
Screening O=C(N/N=C/c1cn(-c2ccccc2)nc1-c1cc2ccccc2o1)c1c[nH]c2ccccc12 returned D2 ag-1 -1.7, D2 antag 34.3*, D2 PAM-1 4.7, Apoferritin bind 45.7%, D2 ag-2 -0.9 and D2 PAM-2 4.1.
CCN(CC)C(=O)C(C)OC(=O)COc1ccc(Cl)cc1C (stereo unspecified) was read as D2 ag-1 0.1, D2 antag 3.2, D2 PAM-1 -11.7, Apoferritin bind -10.8%, D2 ag-2 -0.5 and D2 PAM-2 6.7.
